# PubChem BioAssay AID602405 (Broad Institute, 2012)
# Screen size: about 360,000 compounds; about 350 (0.097%) were called active. Many of the other results were omitted from the sample, so actives are more common in it than they were. Unmarked numbers belong to inactive results. Cut-off read from the data, not from the text of the source: active = inhibition above about 16% (passing the limit was not always enough); inconclusive = no clear call, values can overlap the other calls; inactive = below that.
# System: UDP-N-acetylbacillosamine N-acetyltransferase PglD (Campylobacter jejuni)
# Assay: C. jejuni PglD acetyltransferase inhibitors, primary screen, biochemical, DTNB colorimetric, single point (AID 602405)
# Settings: purified PglD enzyme, DTNB colorimetric CoA detection; at 12.5 µM; stronger effect = higher value
row,Structure (SMILES),inhibition
1,O=C(c1cccc(Cl)c1)N1CCN(Cc2ccccc2)CC1,-4.44%
2,C[C@@H]1CN([C@@H](C)CO)C(=O)c2cc(C3=CCCCC3)cnc2O[C@H]1CN(C)CC1CCOCC1,4.78%
3,CCCNC(=O)Nc1ccc2c(c1)C(=O)N(C)C[C@H](OC)[C@H](C)CN[C@@H](C)CO2,1.64%
4,O=C(C[C@@H]1CC[C@H](NC(=O)C2CC2)[C@H](CO)O1)NCc1ccccc1Cl,-4.45%
5,CO[C@@H]1CN(C)C(=O)c2cc(NC(=O)NC3CCCCC3)ccc2OC[C@H](C)N(CC2CCOCC2)C[C@H]1C,-1.39%
6,C[C@H]1CN([C@@H](C)CO)C(=O)Cc2cc(NC(=O)c3ccncc3)ccc2O[C@@H]1CN(C)C(=O)Nc1ccccc1,3.86%
7,Cc1ccc(S(=O)(=O)NCC[C@H]2CC[C@H](NC(=O)c3ccccn3)[C@H](CO)O2)cc1,0.367%
8,COc1ccc(NC(=O)Nc2cccc3c2O[C@H](CN(C)S(=O)(=O)c2ccc(F)cc2)[C@H](C)CN([C@H](C)CO)C3=O)cc1,2.54%
9,C[C@@H]1CN([C@H](C)CO)S(=O)(=O)c2ccc(-c3cccc(C#N)c3)cc2O[C@@H]1CN(C)C(=O)Nc1ccccc1F,-1.07%
10,Cc1noc(C)c1NC(=O)Nc1ccc2c(c1)C(=O)N([C@H](C)CO)C[C@H](C)[C@H](CN(C)C(=O)C1CCCCC1)OCCCC[C@@H](C)O2,0.321%
11,COc1ccc(CN(C)C[C@@H]2OCCCC[C@H](C)Oc3ccc(NS(C)(=O)=O)cc3C(=O)N([C@@H](C)CO)C[C@H]2C)cc1,-1.59%
12,O=C(NCCS(=O)(=O)NCc1ccc(Cl)cc1)c1ccccc1,0.839%
13,COc1ccc(S(=O)(=O)N[C@@H]2CC[C@H](CC(=O)N3CCc4ccccc4C3)O[C@H]2CO)cc1,-0.563%
14,CCCN1C[C@H](C)[C@@H](OC)CN(C)C(=O)c2ccc(NC(=O)C3CCOCC3)cc2OC[C@H]1C,0.0955%
15,CCCOc1ccc(F)cc1-c1cc(C(=O)NCc2ccc(F)cc2)[nH]n1,4.69%
16,O=C(C[C@@H]1CC[C@H]2[C@@H](COC[C@@H](O)CN2C(=O)Nc2ccc(Cl)cc2)O1)NC1Cc2ccccc2C1,2.05%
17,O=C([C@H]1[C@H](CO)[C@H]2Cn3c(cccc3=O)[C@@H]1N2Cc1cocn1)N1CCCCC1,-0.522%
18,COCCNC(=O)C[C@H]1CC[C@@H]2[C@H](COc3ccc(NC(=O)Nc4cccc(F)c4)cc3C(=O)N2C)O1,0.139%
19,CCN(CC(=O)Nc1ccc(C)c(S(=O)(=O)N(C)C)c1)Cc1ccccc1,-3.38%
20,C[C@H](CO)N1C[C@H](C)[C@@H](CN(C)Cc2ccc3c(c2)OCO3)Oc2c(NC(=O)C3CCOCC3)cccc2C1=O,-0.262%
21,COc1ccc(NC(=O)C2=NNC(=O)CC2)cc1S(=O)(=O)N1CCCCC1,25.4% (active)
22,O=C(C[C@H]1C[C@@H]2c3cc(NC(=O)C4CCC4)ccc3O[C@@H]2[C@@H](CO)O1)NCCN1CCCCC1,3.36%
23,O=C(NCc1ccncc1)C1CCN(C(=O)c2cccc(Cl)c2)CC1,22.3% (active)

row,Structure (SMILES),inhibition
1,Cc1ccc(S(=O)(=O)N(C)C[C@H]2Oc3c(NC(=O)c4ccc(-c5nccs5)cc4)cccc3C(=O)N([C@H](C)CO)C[C@H]2C)cc1,-3.77%
2,COc1ccc(S(=O)(=O)NC(C)C(=O)N2CCCCCC2)cc1 (configuration not stated),2.86%
3,COc1cccc(NC(=O)N(C)C[C@H]2Oc3ncc(C4=CCCCC4)cc3C(=O)N([C@H](C)CO)C[C@H]2C)c1,10.3%
4,CNC(=O)C[C@H]1CC[C@H]2[C@H](COc3ccc(NC(=O)Nc4cccc(C)c4)cc3C(=O)N2C)O1,-0.336%
5,CCOc1ccc(OCc2ccc(C(=O)N(C)c3ccccc3)o2)cc1,27.6% (active)
6,C[C@@H]1CN([C@H](C)CO)S(=O)(=O)c2ccc(C#CCC3CCCC3)cc2O[C@H]1CN(C)Cc1ccc(C(=O)O)cc1,6.4%
7,C[C@H](CO)N1C[C@H](C)[C@H](CN(C)S(=O)(=O)c2cn(C)cn2)OCCCC[C@H](C)Oc2ccc(N(C)C)cc2C1=O,-2.91%
8,O=C(N[C@H]1C=C[C@@H](CC(=O)N2CCN(c3ccccc3)CC2)O[C@@H]1CO)c1ccncc1,1.58%
9,COc1ccccc1S(=O)(=O)N1CC[C@@H]2[C@H](CO)Nc3ccc(-c4ccccc4F)cc3[C@@H]21,2.37%
10,C[C@H]1CN([C@@H](C)CO)C(=O)c2cc(N(C)C)ccc2O[C@@H]1CN(C)S(=O)(=O)c1ccc(Cl)cc1,14.8%
11,C[C@@H]1CN([C@@H](C)CO)C(=O)c2c(c3ccccc3n2C)-c2ccccc2CO[C@H]1CN(C)C(=O)N[C@H](C)c1ccccc1,-3.17%
12,C[C@H](CO)N1C[C@H](C)[C@H](CN(C)S(=O)(=O)c2ccccc2)Oc2cc(Br)ccc2S1(=O)=O,-0.169%
13,CN1c2ccc(-c3ccccc3F)cc2[C@H]2[C@H](CCN2C(=O)Nc2cc(F)ccc2F)[C@H]1CO,-0.933%
14,C[C@@H](NC(=O)[C@H]1[C@H](CO)[C@H]2Cn3c(cccc3=O)[C@H]2N1C(=O)C1CC1)c1ccccc1,-3.9%
15,CO[C@@H]1CN(C)C(=O)c2ccc(NC(=O)c3ccc(F)cc3)cc2OC[C@H](C)N(C(=O)c2ccc(F)cc2)C[C@@H]1C,-1.94%
16,COc1cccc(S(=O)(=O)N[C@H]2C=C[C@H](CC(=O)NC3Cc4ccccc4C3)O[C@@H]2CO)c1,-1.14%
17,O=C(CC1CC1)Nc1ccc2c(c1)[C@@H]1C[C@@H](CC(=O)NC3CCCCC3)O[C@@H](CO)[C@@H]1O2,0.63%
18,CCCOc1ccc(F)cc1-c1cc(C(=O)Nc2ccc(F)c(Cl)c2)[nH]n1,-24.9%
19,Cc1ccc(C(=O)N/C(=C/c2cccnc2)C(=O)O)cc1,-2.85%
20,CCCN1C[C@@H](C)[C@@H](OC)CN(C)C(=O)c2ccc(NS(C)(=O)=O)cc2OC[C@@H]1C,0.769%
21,CC(C)NC(=O)Nc1ccc2c(c1)C(=O)N([C@H](C)CO)C[C@@H](C)[C@@H](CN(C)S(=O)(=O)c1ccc(Cl)cc1)OCCCC[C@H](C)O2,1.05%
22,CCCNC(=O)N(C)C[C@@H]1Oc2cc(-c3ccccc3)ccc2S(=O)(=O)N([C@H](C)CO)C[C@H]1C,3.76%
23,CC(C)CCNC(=O)c1[nH]c(C(F)(F)F)nc1-c1ccccc1,-5.32%

row,Structure (SMILES),inhibition
1,O=C(Nc1ccc(Sc2ccc(Br)cc2)cc1)c1ccco1,20.2% (active)
2,OC[C@@H]1Nc2ccc(-c3ccc(F)cc3)cc2[C@@H]2[C@H]1CCN2Cc1ccc(F)cc1,0.0285%
3,Cc1ccc(C2=C/C(=C\c3cccnc3)C(=O)O2)cc1,49.3% (active)
4,COC(=O)C[C@@H]1CC[C@H]2[C@@H](COC[C@H](O)CN2C(=O)Nc2ccccc2OC)O1,-0.947%
5,CCCNC(=O)C[C@@H]1C[C@@H]2c3cc(N(C)C)ccc3O[C@@H]2[C@H](CO)O1,-5.6%
6,COCC#Cc1cnc2c(c1)C(=O)N([C@@H](C)CO)C[C@@H](C)[C@H](CN(C)C(=O)C1CCOCC1)O2,4.25%
7,Cc1noc(C)c1NC(=O)Nc1ccc2c(c1)C(=O)N([C@@H](C)CO)C[C@H](C)[C@H](CN(C)Cc1ccc(C(=O)O)cc1)OCCCC[C@@H](C)O2,0.986%
8,O=C(C[C@H]1C=C[C@H](NC(=O)Nc2cc(F)ccc2F)[C@H](CO)O1)Nc1ccccc1,-2.58%
9,CN1CCN(C(=O)C[C@@H]2C=C[C@@H](NS(=O)(=O)c3cccc(F)c3)[C@@H](CO)O2)CC1,-7.9%
10,CS(=O)(=O)Nc1ccc2c(c1)[C@H]1C[C@@H](CC(=O)NCCc3ccccc3)O[C@@H](CO)[C@H]1O2,1.04%
11,CO[C@@H]1CC[C@@H]2CCOc3ccc(C#N)cc3C(=O)N(C)C[C@@H](OC)[C@@H](C)C(=O)N(C)C[C@H]1O2,2.01%
12,C[C@@H]1CN([C@@H](C)CO)C(=O)c2cc(NC(=O)Cc3ccccc3)ccc2O[C@@H](C)CCCCO[C@H]1CN(C)C(=O)Nc1cccc2ccccc12,-0.256%
13,CCC(=O)Nc1ccc2c(c1)C(=O)N(C)[C@@H]1CC[C@@H](CC(=O)N[C@@H](C)c3ccccc3)O[C@@H]1CO2,2.31%
14,CCCCC(=O)Nc1ccc(C(=O)NCCCn2ccnc2)cc1,20.6% (active)
15,Cc1noc(C)c1S(=O)(=O)Nc1ccc2c(c1)CC(=O)N([C@@H](C)CO)C[C@@H](C)[C@H](CN(C)C)O2,-1.66%
16,O=C(NCCc1ccc(Cl)cc1)C1CCCN1C(=O)NCc1ccccc1 (configuration not stated),1.86%
17,CC(C)NC(=O)N[C@H]1C=C[C@H](CC(=O)NCCN2CCCC2)O[C@@H]1CO,0.57%
18,CCCC#Cc1cnc2c(c1)C(=O)N([C@H](C)CO)C[C@H](C)[C@H](CN(C)C(=O)Cc1ccncc1)O2,0.18%
19,OC[C@@H]1Nc2ccc(-c3cccc(F)c3)cc2[C@H]2[C@@H]1CCN2Cc1ccncc1,-3.81%
20,CCCNC(=O)[C@H]1[C@H](CO)[C@H]2Cn3c(ccc(C4=CCCC4)c3=O)[C@H]2N1C(=O)CC1CC1,0.913%
21,Cc1ccc(S(=O)(=O)N2CCC(C(=O)N3CCCCCCC3)CC2)cc1,-2.53%
